These results are taken from PubChem BioAssay AID1671192 (National Center for Advancing Translational Sciences (NCATS), 2021).

Inconclusive results are not listed. Calls of active or inactive are those of the source. The call rests on the fitted dose curve; in most records, active means well fitted curve in the direction sought with a large enough effect; inconclusive means small, poorly fitted or top-dose-only effect, or another doubt; inactive means no such curve, though single readings can be large or run the other way.

The assay deals with Polyunsaturated fatty acid lipoxygenase ALOX15 (Homo sapiens) (UniProt P16050). Nature of the assay: Counterscreen qHTS for inhibitors of human arachidonate 12S-lipoxygenase (ALOX12): ALOX15 Assay. Further: 0% is about no effect. Particulars: purified ALOX15 enzyme activity; series mostly up to 110 µM; activity change, negative = inhibition: at the top concentration. The gist of the method: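 Purified human ALOX15 (15hLO-1) at 40 nM in 25 mM HEPES, 0.01% Triton X-100, pH 7.5, preincubated with compound 15 min at RT. Then 50 uM arachidonic acid for 30 min; hydroperoxide detected by Fe-xylenol orange as the 573/405 nm absorbance ratio.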
Polyunsaturated fatty acid lipoxygenase ALOX15 (Homo sapiens), sequence (P16050 whole entry, looked up): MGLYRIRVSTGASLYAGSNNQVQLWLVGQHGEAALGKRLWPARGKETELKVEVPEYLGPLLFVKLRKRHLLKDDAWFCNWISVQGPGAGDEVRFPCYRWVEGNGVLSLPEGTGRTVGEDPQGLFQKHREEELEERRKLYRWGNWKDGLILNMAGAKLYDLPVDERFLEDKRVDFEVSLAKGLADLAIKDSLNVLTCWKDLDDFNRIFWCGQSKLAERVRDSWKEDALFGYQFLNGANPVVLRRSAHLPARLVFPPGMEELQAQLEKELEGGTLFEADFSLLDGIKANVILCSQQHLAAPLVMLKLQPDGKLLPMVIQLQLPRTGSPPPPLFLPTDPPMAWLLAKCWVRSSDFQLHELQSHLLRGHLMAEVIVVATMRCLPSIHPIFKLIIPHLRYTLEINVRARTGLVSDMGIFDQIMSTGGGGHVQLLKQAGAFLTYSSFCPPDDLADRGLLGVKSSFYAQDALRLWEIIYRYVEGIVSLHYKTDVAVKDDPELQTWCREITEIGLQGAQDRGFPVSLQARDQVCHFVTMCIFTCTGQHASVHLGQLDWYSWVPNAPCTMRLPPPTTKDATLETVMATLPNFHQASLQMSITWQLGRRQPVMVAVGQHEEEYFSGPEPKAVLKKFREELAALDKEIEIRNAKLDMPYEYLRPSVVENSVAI
A general note: Counterscreens check selectivity or assay interference.
For the molecule `O=C1NCc2ccccc2CC12CCN(Cc1ccccc1OC(F)(F)F)C2` (stereo not drawn), the “activity change, negative = inhibition” value was -5.04% (inactive). Take `O=C1NCc2ccccc2CC12CCN(Cc1ccc(Cl)s1)C2` (stereo not drawn): the “activity change, negative = inhibition” value was -19.6% (inactive).

For `C[S+](=O)([O-])N1Cc2ccccc2CC2(CCCN2CC2CCNCC2)C1` (stereo not drawn), the “activity change, negative = inhibition” value is 4.72% (inactive).

Take `CCc1nc2c(c(-c3ccc(OC)cc3)n1)CN([S+](=O)([O-])c1cccc(OC)c1)CC2`: the “activity change, negative = inhibition” value was -24.4% (inactive). For `O=C(c1cc(C2CC2)nc2onc(C3CCCNC3)c12)N1CCC(F)CC1` (stereo not drawn), the “activity change, negative = inhibition” value is 5.09% (inactive). The same measure for `COc1ccccc1C(=O)N1CCC(N2Cc3ccccc3C2=O)CC1`: -0.704% [at 146 µM] (inactive). To `c1cc2c(cc1OC1CN(CC3CCCCC3)C1)OCO2` belongs -4.23% [at 146 µM] (inactive); to `CN1CC(=O)N(C2CCCNC2)Cc2c(NCCCO)ncnc21` (stereo not drawn), -25.2% [at 146 µM] (inactive); to `CCN1CCCCC12Cc1ccccc1CN(S(=O)(=O)c1ccccc1)C2` (stereo not drawn), 0.95% (inactive). The same measure for `CCOc1ccc(CN2CCC3(Cc4ccccc4CNC3=O)C2)cc1` (stereo not drawn): -15.1% [at 146 µM] (inactive); for `COc1cccc(N2C(=O)NC(=NC3CCCCC3)C23CCCN(Cc2cccnc2)C3)c1` (stereo not drawn): -1.65% (inactive); for `NCC(=O)N1CCC2(CC1)CN(C(=O)c1ccc(Cl)cc1)CCO2`: 14.2% (inactive). With `O=C1NCc2ccccc2CC12CCN(Cc1ccc3ccccc3c1)C2` (stereo not drawn), the “activity change, negative = inhibition” value was -29.2% (inactive).

Consider `O=C1NCc2ccccc2CC12CCN(C/C=C/c1ccccc1)CC2`, for which the “activity change, negative = inhibition” value is -24.6% [at 146 µM] (inactive). The same measure for `O=C1NCc2ccccc2CC12CCN(Cc1cccc(OC(F)(F)F)c1)C2` (stereo not drawn): 3% (inactive); for `CCc1ccc(CN2CCC3(CC2)Cc2ccccc2CNC3=O)s1`: -1.04% (inactive); for `CSc1ccc(-c2ccc(C(=O)O)cc2)cc1`: -17.8% [at 146 µM] (inactive). In the case of `COC[C@@H]1CCCN1c1ncnc2c1CN(C1CCNC1)C(=O)CN2C` (stereo partly drawn), the “activity change, negative = inhibition” value is 0.659% (inactive).

In the case of `Nc1ccccc1CN1CCCC2(Cc3ccccc3CNC2=O)C1` (stereo not drawn), the “activity change, negative = inhibition” value was -0.583% [at 146 µM] (inactive). As for `Cc1noc(C)c1C(=O)N1Cc2ccccc2CC2(CCN(C)C2)C1` (stereo not drawn), the “activity change, negative = inhibition” value was -17.4% [at 146 µM] (inactive). Take `NCc1ccc(-c2cccc(Cl)c2)cc1`: the “activity change, negative = inhibition” value is 26.5% [at 146 µM] (inactive). For `CC[C@@H](Nc1ncnc2c1CN(C1CCCNCC1)C(=O)CN2C)c1ccccc1` (stereo partly drawn), the “activity change, negative = inhibition” value was -14.8% (inactive).

With `CC(=O)NCCC(=O)N1Cc2ccccc2CC2(CCCN2CC2CCNCC2)C1` (stereo not drawn), the “activity change, negative = inhibition” value was -22.8% (inactive). To `O=C(c1ccc(C(F)(F)F)cc1)N1CCCC2(CC(c3ccccc3)=NO2)C1` (stereo not drawn) belongs 2.85% (inactive); to `O=C1NCc2ccccc2CC12CCCN2Cc1cccc(O)c1` (stereo not drawn), -11.9% [at 146 µM] (inactive). As for `O=C(N1CCOCC1)N1CCCC1c1nnc2n1CCNC2` (stereo not drawn), the “activity change, negative = inhibition” value was -2.38% [at 146 µM] (inactive).

Turning to `CC(=O)NCCC(=O)N1Cc2ccccc2CC2(CCCN(CC3CCNC3)C2)C1` (stereo not drawn), the “activity change, negative = inhibition” value is 3.5% (inactive). As to `O=C(c1cc(C2CC2)nc2onc(C3CCCNC3)c12)N1CCCCC1` (stereo not drawn), the “activity change, negative = inhibition” value was -12.1% [at 146 µM] (inactive). Regarding `O=C1NCc2ccccc2CC12CCN(Cc1c[nH]c3ccccc13)C2` (stereo not drawn), the “activity change, negative = inhibition” value was 8.74% (inactive). To `O=C(c1cc(C2CC2)nc2c1c(C1CCCN1)nn2-c1ccccc1)N1CCOCC1` (stereo not drawn) belongs -11.8% (inactive). Take `COc1ccc(C(=O)N2Cc3ccccc3CC23CCCN(C(=O)CCCN)C3)cc1` (stereo not drawn): the “activity change, negative = inhibition” value is -10.5% (inactive). The same measure for `COc1ccc(-c2nc(C3CC3)nc3c2CN(C(=O)c2ccccc2F)CC3)cc1`: -9.97% (inactive); for `C[S+](=O)([O-])N1CC2ON=C(C(=O)NCCc3ccc(Cl)cc3)C2C1` (stereo not drawn): -3.95% (inactive). To `COc1ccc(CN2CCCC23Cc2ccccc2CNC3=O)c(O)c1` (stereo not drawn) belongs -18.1% [at 146 µM] (inactive); to `CNCc1ccccc1OC(F)(F)F`, -10.2% [at 146 µM] (inactive).

For the molecule `CCN1CCCC2(Cc3ccccc3CN([S+](=O)([O-])c3ccccc3)C2)C1` (stereo not drawn), the “activity change, negative = inhibition” value was -25.9% (inactive). Regarding `Cn1nc(C2CCCN2)c2c(C(=O)NCc3ccncc3)cc(C3CC3)nc21` (stereo not drawn), the “activity change, negative = inhibition” value is -21.1% (inactive). As to `CN1CC(=O)N(c2ccc(Cl)cc2)Cc2c(NC3CCNCC3)ncnc21`, the “activity change, negative = inhibition” value is -20.7% (inactive).
